An excerpt weighted towards active compounds, which were near 19% of everything screened.
DT40 TDP1 CPT = growth inhibition of DT40 Tdp1-/-;hTDP1 cells with camptothecin (screen for TDP1 inhibitors) | chicken DT40 Tdp1-/-;hTDP1 cells + 20 nM CPT, ATP luminescence, 48 h | Potency, µM (top dose mostly 46.2 µM), without a hit: top-dose activity change, negative = growth inhibition, hits mostly inhibitors | 420,000 tested, 12% active | AID 686979; further: potency means the concentration at half of the fitted maximal effect; nearly all actives have a fitted effect of over 55% in size
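Chicken DT40 Tdp1-/- cells complemented with human TDP1, 400 cells/well, exposed to compounds plus 20 nM camptothecin for at least 48 h at 37 C; viability read as ATP content by CellTiter-Glo luminescence.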
HT1080 IDH1KD tx = toxicity to HT-1080 IDH1 knockdown cells (counter line). HT-1080 IDH1 knockdown viability, ATP luminescence, 48 h. Potency, µM (top dose mostly 46.1 µM), for inactives: at the top dose activity, negative = toxicity, most hits filed as cytotoxic. 360,000 tested, 2% active. AID 686971;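 further: potency means the concentration at half of the fitted maximal effect; 0% = DMSO wells and -100% = cell-free medium wells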
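% activity derives from luminescence (CellTiter-Glo), normalised to DMSO and no-cell wells. HT-1080-IDH1KD cells, 750/well, had 48 h compound exposure at 37 °C.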
HT1080NT lethal = kills 2HG-producing HT-1080-NT fibrosarcoma cells; Potency, µM (series often up to 46.1 µM), for inactives: at the top dose activity, negative = less viability, actives largely listed as cytotoxic; AID 686970; 360,000 tested, 1.6% active; HT-1080-NT fibrosarcoma viability, CellTiter-Glo ATP luminescence, 48 h;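 further: NT is the 2HG producing partner of a matched IDH1 knockdown line; potency means the concentration at half of the fitted maximal effect; 0% = DMSO-treated cells and -100% = media-only wells without cells; nearly all actives have a fitted effect of over 55% in size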
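Toxicity toward the 2HG-producing NT line was scored as %Activity, normalised to DMSO and no-cell wells, from CellTiter-Glo luminescence after 48 hours' treatment.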
TDP1 cell noCPT = qHTS for Inhibitors of human tyrosyl-DNA phosphodiesterase 1 (TDP1): qHTS in cells in absence of CPT; DT40 Tdp1-/- hTDP1 cells, no CPT, ATP luminescence, 48 h; 420,000 tested, 15% active; Potency, µM (doses to about 46.2 µM), without a hit: top-dose activity change, negative = growth inhibition, actives largely listed as inhibitors; further: potency means the concentration at half of the fitted maximal effect; nearly all actives have a fitted effect of over 55% in size
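Chicken DT40 Tdp1-/- cells complemented with human TDP1, screened without camptothecin (DMSO vehicle only), 400 cells/well. Compounds pin-transferred, cells incubated at 37 °C for at least 48 hr. Growth read as ATP-dependent luminescence (CellTiter-Glo, 30 min at RT).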
IL-1B inflam inh = inflammasome signaling inhibition, IL-1 beta readout; THP-1 LPS/ATP IL-1B secretion, AlphaLISA, 16 h; active compounds read low; activity change, % at 57.5 µM; 360,000 tested, 4.7% active; AID 743279; in the data active means activity change below about -50%; inconclusive means mostly about -30% to -49%
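THP-1 cells pretreated 1 hr with compounds (up to 57.5 uM final), then stimulated with LPS (250 ng/mL final) plus ATP (1.25 mM final); secreted IL-1B measured by AlphaLISA after 16 hr, decreased signal indicating inhibition.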
* hit, by the source's call; ? = inconclusive; . = no result shown; [ ] = remark or other dose. Unless noted, the call rests on the fitted dose curve; in most records, active means well fitted curve in the direction sought with a large enough effect; inconclusive means small, poorly fitted or top-dose-only effect, or another doubt; inactive means no such curve, though single readings can be large; an effect the other way counts as inactive or inconclusive. Unless noted, on the % scale 0 is the no-effect control and ±100 the full control effect.

SMILES | DT40 TDP1 CPT | HT1080 IDH1KD tx | HT1080NT lethal | TDP1 cell noCPT | IL-1B inflam inh
CNC(=O)Oc1cccc(-c2cn3cc(OC(=O)NC)ccc3n2)c1 | ? | -9.2% | -12.4% | 20.6µM* | 14.2
Cc1cccc(C)c1-n1nnnc1C(C1CC1)N1CCC2(CC1)C(=O)NCN2c1ccccc1 (centres undefined) | 16.4µM* | ? | ? | 14.6µM* | -27.8
Cc1cccc(C)c1-n1nnnc1C(c1ccccc1)N1CCC2(CC1)C(=O)NCN2c1ccccc1 (centres undefined) | 23.1µM* | ? | ? | 20.6µM* | ?
Cc1cc(OCCCC(=O)NCc2cccs2)ccc1Cl | 1.5% | -5.3% | 10.5% | -26.9% | -0.7
C=CCN1C(=O)NC(=O)C(Cc2ccc(OC)c(OC)c2)C1=O (centres undefined) | -4.3% | 18.3% | 10.9% | -24.2% | -10.6
COC(=O)C1=C(c2ccc(OC(F)(F)F)cc2)C[C@@H]2CC[C@H]1N2C(=O)N1CCC(C)CC1 | 6.51µM* | ? | ? | 5.8µM* | 0.0
O=P1(Oc2ccccc2)C[C@@H](O)[C@@H](O)[C@H](COCc2ccccc2)O1 (some centres undefined) | -9.3% | 24.6% | 20.1% | -8.7% | -0.1
O=c1oc2ccccc2c(O)c1[C@H]1c2ccc(O)cc2Oc2c1c(=O)oc1ccccc21 | ? | -18.8% | ? | 23.1µM* | -91.9*
CNC(=O)Oc1ccc(-c2cn3cc(Cl)ccc3n2)cc1 | 20.6µM* | -16.4% | -1.3% | ? | ?
COc1ccc(Cl)cc1C(=O)C1CCCN(CCO)C1 (centres undefined) | -10.7% | 0.9% | -9.5% | -9.6% | 16.7
O=[N+]([O-])c1cc(Cl)c(O)c(-[n+]2c(-c3ccccc3)cc(-c3ccccc3)cc2-c2ccccc2)c1 | 13µM* | ? | ? | 8.2µM* | -5.3
CCOc1ccc(NC(=O)c2ccc(NC(=O)COC(=O)Cc3ccccc3)cc2)cc1 | -5.9% | -1.7% | -0.3% | -1.9% | -11.7
COc1ccc(-c2cnnn2-c2ccc(NC(=O)c3ccc(S(=O)(=O)N(C)C)cc3)cc2)cc1 | 20.6µM* | . | . | 18.4µM* | .
NC(=O)c1cccc(-c2cccc(OC(=O)NC3CCCCC3)c2)c1 | -20.7% | 19.2% | ? | ? | 14.1
CCCCn1c(O)c(C(CC)=NCCN2CCCCC2)c(=O)[nH]c1=O | -7.2% | 28.1% | 20.6% | -11.5% | 18.6
CN(C)C1C(=O)C(C(N)=O)=C(O)[C@@]2(O)C(=O)C3=C(O)c4c(O)cccc4[C@@](C)(O)C3[C@H](O)C12 (some centres undefined) | 8.41µM* | . | . | -69.9% | .
C[C@@H](Cc1ccc(OCC(=O)O)cc1)NC[C@H](O)c1cccc(Cl)c1 | 0.6% | . | . | -14.7% | .
CC[C@H](C)[C@H]1O[C@]2(C=C[C@@H]1C)C[C@@H]1C[C@@H](C/C=C(\C)[C@@H](O[C@H]3C[C@H](OC)[C@@H](O[C@H]4C[C@H](OC)[C@@H](O)[C@H](C)O4)[C@H](C)O3)[C@@H](C)/C=C/C=C3\CO[C@@H]4[C@H](O)C(C)=C[C@@H](C(=O)O1)[C@]34O)O2 | ? | . | . | 16.4µM* | .
CCC[C@@H]1CC2=CC(=O)CC[C@]2(C)[C@@H]2CC[C@@]3(C)[C@H](CC[C@]3(O)CCC(=O)O)[C@H]12 | -3.9% | . | . | -26.1% | .
COC(=O)C1=C(c2ccc(OC(F)(F)F)cc2)C[C@@H]2CC[C@H]1N2C(=O)N1CCCC1 | 1.84µM* | -8.2% | ? | 1.84µM* | -1.3
CC(C)(C)n1nnnc1C(C1CC1)N1CCC2(CC1)C(=O)NCN2c1ccccc1 (centres undefined) | ? | 0.8% | 17.1% | 16.4µM* | -20.7
Cc1ccc(Cl)cc1Nc1nn2c(=O)c3ccc(C(=O)NCc4cccs4)cc3nc2s1 | 14.6µM* | . | . | 16.4µM* | .
C[C@]12CCC(=O)C=C1CC[C@@H]1[C@@H]2CC[C@@]2(C)[C@H]1CC[C@]2(C)O | ? | -10.0% | 5.3% | ? | 35.4
CCS(=O)(=O)CCSP(=O)(OC)OC | -0.4% | 0.6% | -6.3% | -1.0% | 1.3
O=[N+]([O-])c1ccc(C[n+]2c(-c3ccccc3)cc(-c3ccccc3)cc2-c2ccccc2)cc1 | 2.59µM* | -14.4% | -19.0% | 2.31µM* | ?
SMILES | DT40 TDP1 CPT | HT1080 IDH1KD tx | HT1080NT lethal | TDP1 cell noCPT | IL-1B inflam inh
CN1CC(C(=O)c2ccccc2)C(C(=O)c2ccccc2)C1 (centres undefined) | -10.2% | 11.6%[9.24 µM] | 14.2% | ? | -6.8
CC(CCC(=O)O)C1CCC2C3C(=O)CC4CC(=O)CC[C@@]4(C)C3CC(=O)[C@]12C (some centres undefined) | 5.9% | . | . | -4.4% | .
CC(C)(C)C(=O)N1Cc2cnnn2-c2ccccc2C1C#N (centres undefined) | -0.1% | 10.0% | 10.4% | 10.3% | 17.8
COc1cc2c(cc1-c1cc3cc4ccoc4cc3oc1=O)OCO2 | -5.5% | . | . | -3.2% | .
COc1cccc(NC(=O)N2CCC3(CC2)OCCO3)c1 | 8.7% | 5.9% | 12.2% | 9.2% | 20.5
C=CCc1ccc(OCCn2nnc3ccccc32)c(OC)c1 | 10.3µM* | -12.9% | -27.7% | 8.2µM* | 24.9
O=C1NC[C@H](CCCCN2C[C@@H](Cc3ccccc3)N(CCC3CCCCC3)C(=O)C2=O)N(CCC2CCCCC2)C1=O | ? | 2.3% | 10.6% | ? | ?
CC1CN(O)C2CCc3c(no[n+]3[O-])C12O (centres undefined) | -17.3% | 6.7% | 4.9% | -13.8% | -5.4
COC(=O)C1=C(c2ccc(OC(F)(F)F)cc2)C[C@@H]2CC[C@H]1N2C(=O)NC1CC1 | 20.6µM* | 4.4% | 12.7% | 14.6µM* | 21.8
Cc1cccc(C)c1-n1nnnc1C(c1ccnc2ccccc12)N1CCC2(CC1)C(=O)NCN2c1ccccc1 (centres undefined) | 23.1µM* | ? | ? | 14.6µM* | ?
O=C(c1ccc(-c2ccccc2)c(F)c1)C1CCCN(CCO)C1 (centres undefined) | ? | ? | ? | ? | -74.6*
COC(=O)C(O)(c1ccc(NC(=O)c2cccs2)cc1)C(F)(F)F (centres undefined) | -14.5% | 15.2% | 0.7% | ? | 0.0
O=[N+]([O-])c1ccc(Cl)c(Cl)c1Cl | 2.5% | 1.2% | -0.1% | -3.2% | -19.3
COC(=O)CSC1=NP(=S)(SCC(=O)OC)N2CCCC2=C1C#N (centres undefined) | -26.1% | 0.0% | 4.7% | ? | -94.3*

Bioassay records as filed in PubChem.
